C diff growth – inhibitors of Clostridium difficile growth. AID 1259249. Clostridium difficile clinical isolate growth, OD600, 24 h; stronger effect = lower value. 86,000 tested, 0.25% active. growth activity, negative = inhibition, % at 16 µg/mL (by protocol);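 active = mean growth activity at or below -80% and every replicate also at or below -80%; inconclusive = mean at or below -80% but some replicate above -80%; inactive = mean growth activity above -80%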
T cruzi growth-1 – T. cruzi proliferation inhibition; T. cruzi beta-gal in NIH3T3, GalScreen luminescence, 90 h; inhibition, % at 8.34 µM; 77,000 tested, 5.9% active; AID 624255;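 active = mean inhibition above about 93%, with at least 55% of replicates each passing it, limit read from the data, passing the limit was not always enough; inconclusive = only one of those two conditions holds; inactive = neither condition holds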
Pf Dd2 inh – P. falciparum Dd2 growth inhibition. SYBR Green, 72 h; stronger effect = lower value. activity change, % at 10 µM. 94,000 tested, 2.3% active. AID 1159554; in the data active = activity change below about -80%; inconclusive = no clear call, values can overlap the other calls
T cruzi growth-2 – Trypanosoma cruzi proliferation inhibition; shares compounds with T cruzi growth-1; 5,600 tested, 72% active; AID 651739; T. cruzi beta-gal in NIH3T3, GalScreen luminescence, 90 h; inhibition, % at 8.35 µM;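 active = mean replicate inhibition above about 95% and at least 55% of replicates individually reaching it, limit read from the data; inconclusive = only one of the two criteria is met; inactive = neither criterion is met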
T cruzi growth-3 – blocks T. cruzi growth in NIH3T3 host cells; shares compounds with T cruzi growth-1; T. cruzi beta-gal in NIH3T3, GalScreen luminescence, 90 h; inhibition, % at 2.09 µM; 5,600 tested, 21% active; AID 651740;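 active = mean inhibition above about 95%, with at least 55% of replicates also reaching it, limit read from the data; inconclusive = meets just one of the two conditions; inactive = meets neither condition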
NIH3T3 tox – NIH/3T3 (mouse) viability loss; shares compounds with T cruzi growth-1; NIH/3T3 viability, CellTiter-Glo ATP luminescence, 90 h; cytotoxicity (signal decrease), % at 8.35 µM; 5,600 tested, 14% active; AID 651742;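 active = mean signal decrease across replicates above about 35% based on untreated-well scatter, with enough replicates individually passing, limit read from the data; inconclusive = no rule stated though some were filed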
NIH3T3 tox 2 – NIH/3T3 (mouse) viability loss. 5,600 tested, 56% active. shares compounds with T cruzi growth-1. NIH/3T3 viability, CellTiter-Glo ATP luminescence, 90 h. AID 651744. inhibition, % at 24.9 µM;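 active = mean loss of cell viability signal at or above a set limit, and enough replicates individually reaching it; inconclusive = meets only the mean limit or only the replicate share; inactive = meets neither condition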
Large screens that a line does not name were inactive (follow-up assays come after a bar, where shown); ! = not confirmed by another sample. Rows were chosen to be rich in hits. Some 6.8% of all compounds tested hit in one or more screens of this group.

COc1ccc(-c2ccc([C@H]3[C@H](CO)N4CCCCN(C(=O)NC(C)C)C[C@@H]34)cc2)cc1	T cruzi growth-1 105.2 | T cruzi growth-2 113.5 | T cruzi growth-3 inactive | NIH3T3 tox inactive | NIH3T3 tox 2 24.8
C[C@@H]1CCCCO[C@H](CN(C)C(=O)c2ccccc2)[C@H](C)CN([C@@H](C)CO)C(=O)c2cc(NC(=O)Nc3cccc4ccccc34)ccc2O1	none
CN(C)c1ccc2c(c1)[C@@H]1C[C@@H](CC(=O)N3CCc4ccccc4C3)O[C@@H](CO)[C@@H]1O2	T cruzi growth-1 135, Pf Dd2 inh -86 | T cruzi growth-2 inactive | T cruzi growth-3 inactive | NIH3T3 tox inactive | NIH3T3 tox 2 inactive
CCC(=O)N1CC2(C1)[C@@H](c1ccccc1)[C@@H](CO)N2C(=O)NC(C)C	none (no result: T cruzi growth-1)
COc1ccc2c3c([nH]c2c1)[C@@H](CO)N(C(=O)CN(C)C)CC31CN(Cc2ccccc2)C1	none (no result: T cruzi growth-1)
CCCN(C)C[C@H]1Oc2cc(C#Cc3ccncc3)ccc2S(=O)(=O)N([C@@H](C)CO)C[C@H]1C	none (no result: T cruzi growth-1)
Cc1ccc(S(=O)(=O)N[C@@H]2C=C[C@@H](CC(=O)NCc3ccncn3)O[C@H]2CO)cc1	none
CO[C@H]1CN(C)C(=O)c2cccc(C#N)c2OC[C@H]2O[C@H](CC[C@@H]2OC)CCN(C)C(=O)[C@H]1C	none (no result: C diff growth)
N#C[C@H]1[C@@H](c2ccc(C3=CCCC3)cc2)[C@@H](CO)N1C(=O)C1CCC1	none
O=C(Nc1cccc(F)c1)N[C@H]1CC[C@H](CCNS(=O)(=O)c2cccc(Cl)c2)O[C@@H]1CO	T cruzi growth-1 152.1 (no result: C diff growth) | T cruzi growth-2 inactive | T cruzi growth-3 inactive | NIH3T3 tox inactive | NIH3T3 tox 2 inactive
O=C(C[C@@H]1CC[C@@H]2[C@H](COC[C@H](O)CN2Cc2cccc(C(F)(F)F)c2)O1)NCc1ccc(Cl)cc1	none
O=C(Nc1cccc(F)c1)N1CCCCN2[C@H](CO)[C@H](c3ccc(-c4ccncc4)cc3)[C@H]2C1	T cruzi growth-1 105.5 | T cruzi growth-2 112.4 | T cruzi growth-3 inactive | NIH3T3 tox inactive | NIH3T3 tox 2 53.1
C[C@@H]1CN([C@H](C)CO)C(=O)c2cc(C#C[C@@H](C)O)cnc2O[C@H]1CN(C)C(=O)c1ccccc1	none
C[C@H](CO)N1C[C@H](C)[C@H](CN(C)C(=O)c2ccccc2)OCCCC[C@H](C)Oc2ccc(NC(=O)Nc3ccc4c(c3)OCO4)cc2C1=O	none
COc1cccc(CN2CCCCN3[C@@H](CO)[C@H](c4ccc(C#Cc5cccnc5)cc4)[C@@H]3C2)c1	T cruzi growth-1 116.6 | T cruzi growth-2 109.4 | T cruzi growth-3 inactive | NIH3T3 tox inactive | NIH3T3 tox 2 103.4
CO[C@@H]1CN(C)C(=O)c2ccc(NC(C)=O)cc2OC[C@@H](C)N(Cc2ccncc2)C[C@@H]1C	none (no result: T cruzi growth-1)
C[C@H]1CN([C@@H](C)CO)S(=O)(=O)c2ccc(-c3ccncc3)cc2O[C@H]1CN(C)C(=O)c1cccc(F)c1	T cruzi growth-1 105.5 | T cruzi growth-2 102.0! | T cruzi growth-3 inactive | NIH3T3 tox inactive | NIH3T3 tox 2 inactive
COc1cccc(CN2CCCCN3[C@H](CO)[C@@H](c4ccc(C#Cc5cccnc5)cc4)[C@@H]3C2)c1	T cruzi growth-1 116.3 | T cruzi growth-2 104.2 | T cruzi growth-3 inactive | NIH3T3 tox inactive | NIH3T3 tox 2 104.5
C[C@@H]1CN([C@@H](C)CO)C(=O)Cc2cc(NC(=O)c3ccncc3)ccc2O[C@@H]1CN(C)Cc1ccc(-c2ccccc2)cc1	none
Cc1cc(C(=O)Nc2cccc3c2O[C@H](CN(C)Cc2ccc(C(=O)O)cc2)[C@H](C)CN([C@@H](C)CO)C3=O)n(C)n1	none (no result: T cruzi growth-1)
C[C@@H]1CCCCO[C@@H](CN(C)Cc2ccc(Cl)c(Cl)c2)[C@@H](C)CN([C@H](C)CO)C(=O)c2cc(NC(=O)CCCCCC(=O)Nc3ccccc3N)ccc2O1	none (no result: T cruzi growth-1)
O=C(CC1CC1)N1CC[C@@H]2[C@@H](CO)Nc3ccc(-c4ccc(F)cc4)cc3[C@@H]21	T cruzi growth-1 inconclusive | T cruzi growth-2 103.9 | T cruzi growth-3 inactive | NIH3T3 tox inactive | NIH3T3 tox 2 inactive
CCc1cnc(N2[C@H](C#N)[C@H](c3ccc(-c4cccc(F)c4)cc3)[C@@H]2CO)s1	T cruzi growth-1 101.8 | T cruzi growth-2 98.0 | T cruzi growth-3 107.8 | NIH3T3 tox inactive | NIH3T3 tox 2 inactive
COc1ccc(NC(=O)Nc2ccc3c(c2)[C@@H]2C[C@@H](CC(=O)N(C)C)O[C@H](CO)[C@@H]2O3)cc1	none
COc1ccc(S(=O)(=O)N(C)C[C@H]2OCCCC[C@@H](C)Oc3ccc(NS(=O)(=O)c4ccc(Cl)cc4)cc3C(=O)N([C@@H](C)CO)C[C@H]2C)cc1	none (no result: T cruzi growth-1)
C[C@@H](NC(=O)[C@@H]1N[C@@H]2c3ccc(C4=CCCCC4)c(=O)n3C[C@@H]2[C@H]1CO)c1ccccc1	T cruzi growth-1 100.8 | T cruzi growth-2 109.2 | T cruzi growth-3 inactive | NIH3T3 tox inactive | NIH3T3 tox 2 inactive
O=C(Cc1ccccc1)N1C[C@H]2[C@@H](c3ccccc31)[C@H](CO)N2C(=O)c1cccc(F)c1	none
Cc1noc(C)c1S(=O)(=O)N(C)C[C@H]1Oc2ccc(NC(=O)CCN3CCOCC3)cc2CC(=O)N([C@@H](C)CO)C[C@H]1C	none (no result: T cruzi growth-1)
Cc1ccc(-c2ccc3c(c2)O[C@H](CN(C)C(=O)C2CCC2)[C@H](C)CN([C@@H](C)CO)S3(=O)=O)cc1	T cruzi growth-1 121 | T cruzi growth-2 inactive | T cruzi growth-3 inactive | NIH3T3 tox 41 | NIH3T3 tox 2 78
COc1cccc(-c2ccc([C@@H]3[C@H]4CN(S(=O)(=O)c5cccs5)CCCCN4[C@H]3CO)cc2)c1	none
O=C(Nc1ccc(C(F)(F)F)cc1)Nc1ccc2c(c1)[C@H]1C[C@@H](CC(=O)N3CCc4ccccc4C3)O[C@@H](CO)[C@H]1O2	none
CCC(=O)N1[C@@H](CO)[C@@H](c2ccc(-c3ccccc3)cc2)[C@@H]1CNC(=O)COC	none
O=C(C[C@@H]1CC[C@@H]2[C@H](COC[C@H](O)CN2CCC(F)(F)F)O1)NCC1CCCCC1	T cruzi growth-1 116.8 | T cruzi growth-2 inactive | T cruzi growth-3 inactive | NIH3T3 tox inactive | NIH3T3 tox 2 inactive
Cc1noc(C)c1S(=O)(=O)Nc1ccc2c(c1)C(=O)N([C@@H](C)CO)C[C@@H](C)[C@H](CN(C)C(=O)Nc1ccc(C(F)(F)F)cc1)OCCCC[C@@H](C)O2	none
OC[C@H]1CC[C@@H]2O[C@H](CCc3ccc(C#CCc4ccccc4)cc3)[C@@H](n3cc(-c4ccccc4)nn3)C[C@@H]2O1	Pf Dd2 inh inconclusive (no result: T cruzi growth-1)
CC(C)NC(=O)N[C@@H]1CC[C@H](CC(=O)O)O[C@@H]1CO	none (no result: C diff growth)
C[C@@H]1CN([C@H](C)CO)C(=O)c2cc(NC(=O)c3ccccc3)ccc2O[C@@H](C)CCCCO[C@H]1CN(C)Cc1ccccc1	T cruzi growth-1 103.2 | T cruzi growth-2 113.3 | T cruzi growth-3 inactive | NIH3T3 tox inactive | NIH3T3 tox 2 88.6

Bioassay records (PubChem BioAssay)
